These results are taken from PubChem BioAssay (NCATS).

The nature of assay [1]: Cell Viability - Jurkat (AID 426;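 active means dose-dependent loss of cell ATP signal giving a full or clear fitted curve, ranked by lower potency value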; further: potency means the concentration at half of the fitted maximal effect). As to conditions: qHTS. The gist of the method:
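Cells of the human T-cell leukemia line Jurkat (E6-1) are seeded at 5000 per well, treated with compound across a concentration range for 40 hours at 37 °C, then lysed with CellTiter-Glo; luminescence reports ATP.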

Assay [2] in a line: Cell Viability - Hek293 (AID 427;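 active means compounds whose dose-response curve shows a full or clear partial loss of cell viability, called from curve shape rather than a numeric limit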;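 further: potency means the concentration at half of the fitted maximal effect; cells exposed to compound for 40 hours at 37 °C before reading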). As to conditions: qHTS. In outline: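 AC50 values derive from Hill-modelled concentration-response of ATP-based luminescence, normalized between DMSO-only and 100 uM tamoxifen controls. Cells were exposed in complete culture medium for 40 hr at 37 °C before detection.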
For assay [3], the target named is Mitogen-activated protein kinase 10 (Mus musculus) (UniProt Q61831). Put plainly: JNK3 AlphaScreen Assay (AID 530; active means well fitted curve in either direction with a large enough effect, not every such curve was filed as active;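 further: kinase came from lysate of stimulated human HepG2 cells; signal reports phosphorylation of biotinylated GST-cJun 1-79 at Ser73 with 10 µM ATP; on the % scale 0 is the no-effect control and ±100 the full control effect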). In outline: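 qHTS titrations with 15 min compound pre-incubation before adding ATP (10 uM final). Read-out: AlphaScreen of Ser73-phosphorylated biotin-GST-cJun using HepG2 lysate JNK3 activated by IL-1β and TNFα.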
Assay [4] is described as follows: Cell Viability - NIH 3T3 (AID 541).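 Further: plate controls were DMSO alone for no effect and tamoxifen positive control for full effect; nearly all actives have a fitted effect of over 25% in size.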 As to conditions: NIH 3T3 cell viability, qHTS; activity change, negative = cytotoxicity: at 92.2 µM (top of the series). In outline: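 Cells seeded at 1000/well, rested 5 hr at 37 °C, then dosed and incubated 40 hr at 37 °C. CellTiter-Glo added, 20 min room temperature, luminescence read. AC50 by Hill fit.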
Assay [5] in a line: Cell Viability - H-4-II-E (AID 543). Further: on the % scale 0 is the no-effect control and ±100 the full control effect; nearly all actives have a fitted effect of over 35% in size. The gist of the method:
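Cells seeded at 1500 per well and rested 5 hr; compounds added; 40 hr incubation at 37 °C; CellTiter-Glo added, 20 min at room temperature; luminescence read. Hill-equation fits gave AC50.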

Assay [6] in a line: Cellular Toxicity (caspase-3) NIH 3T3 (AID 666).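 Further: caspase signal read after 16 h compound exposure; 0% = DMSO basal and 100% = 100 µM tamoxifen stimulation.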 The gist of the method:
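Cells were plated at 1000 per well and incubated 5 hr at 37°C, then compound was added for 16 hr. Caspase-Glo 3/7 reagent followed for 20 min at room temperature before luminescence was read.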

The nature of assay [7]: Cell Viability - LYMP2-004 (AID 966).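 Further: plate controls were DMSO only for no effect and tetraoctylammonium bromide control for full effect; nearly all actives have a fitted effect of over 65% in size.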 The gist of the method: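 qHTS cytotoxicity: human lymphoblastoid line, 24 hr compound treatment, 37 C, complete medium. Viability read as cellular ATP via luciferase luminescence; tetraoctylammonium bromide served as positive control.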
Assay [8] in a line: Cell Viability - LYMP2-019 (AID 973).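 Further: 0% = DMSO alone and full effect = 92 µM tetraoctylammonium bromide; nearly all actives have a fitted effect of over 55% in size.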 In outline:
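Cytotoxicity is scored as a concentration-dependent drop in cellular ATP after cells (2500/well) receive compound for 24 hr at 37 C. Tetraoctylammonium bromide serves as positive control.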

A short description of assay [9]: Cell Viability - LYMP2-023 (AID 975).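 Further: cellular ATP measured by luciferase luminescence as viability proxy; plate controls were DMSO only for no effect and 92 µM tetraoctylammonium bromide control for full effect; nearly all actives have a fitted effect of over 55% in size.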 In outline: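 Steps: seed 2500 human lymphoblastoid cells per well, incubate 5 hr at 37 C, add compound for 24 hr at 37 C, add CellTiter-Glo, hold 30 min at room temperature, read luminescence. AC50 derived by Hill modelling.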
The nature of assay [10]: Cell Viability - LYMP2-002 (AID 977).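 Further: compound exposure lasted 24 h at 37 °C; plate controls were DMSO only for no effect and 92 µM tetraoctylammonium bromide for full effect.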 The gist of the method:
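Human lymphoblastoid cells (2500/well) in complete medium were preincubated 5 hr at 37 C, then exposed to compounds for 24 hr at 37 C. Intracellular ATP was read by CellTiter-Glo luminescence; AC50 came from Hill-equation concentration-response fits.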

The nature of assay [11]: Cell Viability - LYMP2-007 (AID 979).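 Further: cells exposed to compound for 24 h before reading; 0% = DMSO only and the negative end = 92 µM tetraoctylammonium bromide; nearly all actives have a fitted effect of over 60% in size.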 The gist of the method: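 Cells are seeded at 2500 per well and rested 5 hr. Compounds are then added over a concentration series for 24 hr at 37 C. CellTiter-Glo is added for 30 min at room temperature before luminescence reading.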
The nature of assay [12]: Cell Viability - LYMP2-014 (AID 983).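 Further: plate controls were DMSO only for no effect and 92 µM tetraoctylammonium bromide for full effect; nearly all actives have a fitted effect of over 50% in size.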 In outline: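 Cells are plated at 2500/well and left 5 hr at 37 C. Compounds are added across a concentration range and incubated 24 hr at 37 C in complete medium. CellTiter-Glo is added, and luminescence is read after 30 min at room temperature.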
Assay [13] in a line: Cell Viability - LYMP2-018 (AID 985).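 Further: compound exposure lasted 24 hr at 37 °C; plate controls were DMSO only for no effect and tetraoctylammonium bromide at 92 µM for full effect; nearly all actives have a fitted effect of over 50% in size.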 The gist of the method: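 Seed 2500 lymphoblastoid cells per well, incubate 5 hr at 37 C, add compound and incubate 24 hr at 37 C, add CellTiter-Glo, wait 30 min at room temperature, then read luminescence.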
Assay [14] is described as follows: Cell Viability - LYMP2-026 (AID 989). Further: on the % scale 0 is the no-effect control and ±100 the full control effect; nearly all actives have a fitted effect of over 50% in size. In outline: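 Cells are seeded at 2500 per well and held 5 hr at 37 C. Compounds are added in concentration series for 24 hr, then CellTiter-Glo reagent is applied and luminescence read.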
Assay [15] in a line: qHTS assay for small molecule agonists of retinoid X receptor alpha signaling (AID 588544). The conditions noted are these: HEK293T RXRa-UAS-bla, beta-lactamase reporter, 18 h; 530 nm emission.
The nature of assay [16]: qHTS assay for small molecule antagonists of retinoid X receptor alpha signaling (AID 588546).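 Further: cells stimulated with 9-cis-retinoic acid as agonist; on the % scale 0 is the no-effect control and ±100 the full control effect.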 The conditions noted are these: HEK293T RXRa-UAS-bla, beta-lactamase ratio, antagonist mode; measured here: W530 green channel, cytotoxicity proxy. In outline: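 Beta-lactamase reporter inhibition, read as CCF4 fluorescence ratio (ex 405, em 460/530 nm) after 2 h at RT. HEK293T UAS-bla cells, 2500/well, were stimulated with 9-cis-RA at 500 or 100 nM final alongside test compound for 18 h at 37 C.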

In assay [17] the target is Voltage-gated inwardly rectifying potassium channel KCNH2 (Homo sapiens) (UniProt Q12809). Put plainly: qHTS Assay for Small Molecule Inhibitors of the Human hERG Channel Activity (AID 588834).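 Further: lower thallium flux fluorescence means stronger hERG block; nearly all actives have a fitted effect of over 50% in size.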 Further: potency means the concentration at half of the fitted maximal effect. In outline: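 Cells were infected with hERG-BacMam virus for 4 hrs at room temperature, grown overnight, then seeded at 2000/well. After dye loading and roughly 10 min compound treatment, thallium influx was triggered and fluorescence recorded.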
Sequence of Voltage-gated inwardly rectifying potassium channel KCNH2 (Homo sapiens) (Q12809 whole entry, looked up): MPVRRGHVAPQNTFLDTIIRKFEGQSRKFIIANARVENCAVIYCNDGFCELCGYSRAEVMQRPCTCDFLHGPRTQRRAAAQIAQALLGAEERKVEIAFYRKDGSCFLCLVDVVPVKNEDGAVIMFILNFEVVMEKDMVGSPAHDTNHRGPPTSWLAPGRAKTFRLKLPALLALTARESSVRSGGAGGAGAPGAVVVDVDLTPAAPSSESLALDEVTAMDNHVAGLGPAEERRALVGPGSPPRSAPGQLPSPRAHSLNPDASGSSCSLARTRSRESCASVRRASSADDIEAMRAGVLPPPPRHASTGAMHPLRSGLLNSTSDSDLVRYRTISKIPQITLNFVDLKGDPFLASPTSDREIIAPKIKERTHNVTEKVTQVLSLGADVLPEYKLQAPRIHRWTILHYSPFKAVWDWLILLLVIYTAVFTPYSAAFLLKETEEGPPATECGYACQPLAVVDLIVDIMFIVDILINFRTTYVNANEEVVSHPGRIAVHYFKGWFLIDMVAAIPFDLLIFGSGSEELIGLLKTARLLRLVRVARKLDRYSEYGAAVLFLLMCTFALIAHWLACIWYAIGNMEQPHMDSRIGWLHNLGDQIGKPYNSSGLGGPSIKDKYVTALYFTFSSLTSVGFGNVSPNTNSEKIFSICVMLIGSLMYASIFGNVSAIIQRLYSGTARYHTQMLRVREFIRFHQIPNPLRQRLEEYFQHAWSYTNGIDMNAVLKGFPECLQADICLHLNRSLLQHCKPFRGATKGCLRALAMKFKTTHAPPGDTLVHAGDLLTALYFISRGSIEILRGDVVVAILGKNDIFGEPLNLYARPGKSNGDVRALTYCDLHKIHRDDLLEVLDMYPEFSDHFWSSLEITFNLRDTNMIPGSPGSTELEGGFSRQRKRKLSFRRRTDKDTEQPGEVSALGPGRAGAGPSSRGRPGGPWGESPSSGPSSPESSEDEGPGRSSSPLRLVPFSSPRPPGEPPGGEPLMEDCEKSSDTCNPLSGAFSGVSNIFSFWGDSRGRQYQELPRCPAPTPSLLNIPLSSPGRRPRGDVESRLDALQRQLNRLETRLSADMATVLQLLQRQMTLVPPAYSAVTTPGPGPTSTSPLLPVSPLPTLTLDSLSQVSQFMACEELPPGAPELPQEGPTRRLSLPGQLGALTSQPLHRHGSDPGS

The nature of assay [18]: Cell Viability - LYMP2-021 (AID 974).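 Further: compound exposure lasts 24 hours at 37 °C; on the % scale 0 is the no-effect control and ±100 the full control effect; nearly all actives have a fitted effect of over 55% in size.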 The gist of the method: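 Loss of cellular ATP, measured with a luciferase-based CellTiter-Glo readout, serves as the toxicity signal in human lymphoblastoid cells treated for 24 hours at 37 C. Potency is reported as AC50 from a standard Hill model.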
Assay [19] can be described thus: Cell Viability - LYMP2-020 (AID 986).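 Further: plate controls were DMSO only for no effect and tetraoctylammonium bromide at 92 µM for full effect; nearly all actives have a fitted effect of over 55% in size.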 The gist of the method: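 Seed 2500 cells per well and incubate 5 hr at 37 C. Add compounds at a concentration series and incubate 24 hr at 37 C. Add CellTiter-Glo, wait 30 min at RT, read luminescence, and fit a Hill curve for AC50.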
Assay [20] in a line: Cell Viability - LYMP2-022 (AID 987). In outline: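 Cells were seeded at 2500 per well, rested 5 hr at 37 C, and treated with titrated compounds for 24 hr at 37 C. Cellular ATP was then quantified by luciferase luminescence, and AC50 values were derived from Hill-modelled concentration-response curves.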

Molecules are shown by their SMILES. Values joined by “and” are separate entries in the source; they are usually repeats but may differ in a detail not shown here. Equal entries are not always repeated. Records with an inconclusive call do not appear. Active and inactive are the calls of the source. Unless noted, the call rests on the fitted dose curve; in most records, active means well fitted curve in the direction sought with a large enough effect; inconclusive means small, poorly fitted or top-dose-only effect, or another doubt; inactive means no such curve, though single readings can be large; an effect the other way counts as inactive or inconclusive.

Regarding `ClC(Cl)=C(Cl)C(Cl)=C(Cl)Cl`, the Potency in assay [1] and in assay [2] was > 92 µM (inactive) throughout. Further, the molecule was called inactive in assay [3] and in [6]. Besides, the activity change, negative = cytotoxicity in assay [4] is -27.5% (inactive). Moreover, the Potency result in [5], in assay [7], in [8], in assay [9], in assay [10] and in assay [11] was “inactive” in each case. For the same molecule, the Potency entry in [12], in assay [13], in assay [14] and in assay [17] was “inactive” throughout. The max response in assay [15] was -9.28% and -8.5%; in [16], -3.71% and -13.6%.
Take `CCCCCCCC(=O)Cl`: the Potency in [1] and in assay [2] was > 92 µM (inactive) throughout. The molecule was classed as inactive in assay [3] and in assay [6]. Further, in assay [4], the activity change, negative = cytotoxicity was 5.37% (inactive). Besides, the Potency result in [5], in assay [7], in assay [8], in [18], in [9] and in [10] was “inactive” throughout. Besides, the Potency result in assay [11], in [12], in assay [13], in assay [19], in assay [20] and in assay [14] was “inactive” each time. Also, the Potency entry in assay [17] is “inactive”. For the same molecule, the max response in assay [15] is 12.8%; in [16] it was -7.27%.
On to `S=C=Nc1cccc2ccccc12`, for which the Potency in [1] and in assay [2] was > 92 µM (inactive) throughout. Moreover, the call in [3] and in assay [6] was inactive. For the same molecule, in assay [4], the activity change, negative = cytotoxicity was 1.16% (inactive). For the same molecule, the Potency entry in assay [5], in [7], in assay [8], in assay [18], in assay [9] and in [10] was “inactive” in each case. Also, the Potency result in [11], in [12], in assay [13], in assay [19], in assay [20] and in assay [14] was “inactive” each time. In [17], the Potency entry is “inactive”. Besides, the max response in assay [15] was 6.51%; in assay [16] it was -0.704%.
Consider `C=CC(C)=O`, for which the Potency in assay [1] and in assay [2] was > 92 µM (inactive) each time. Besides, the outcome in assay [3] and in [6] was inactive. Besides, in [4], the activity change, negative = cytotoxicity was -2.38% (inactive). The Potency result in [5], in [7], in assay [8], in assay [18], in assay [9] and in assay [10] was “inactive” each time. The Potency result in assay [11], in assay [12], in [13], in assay [19], in [20] and in assay [14] was “inactive” throughout. For the same molecule, in assay [17], the Potency entry was “inactive”. Also, the max response is -8.63% in [15] and -5.91% in assay [16].
With `c1ccc(-c2ccccc2)cc1`, the Potency in assay [1] is > 92 µM (inactive); in assay [2], > 92 µM (inactive); in assay [17], 44.7 µM (active). Besides, the molecule was classed as inactive in assay [3] and in assay [6]. In addition, the activity change, negative = cytotoxicity in [4] is -5.05% (inactive). The Potency result in assay [5], in [7], in assay [8], in [18], in assay [9] and in [10] was “inactive” throughout. The Potency entry in assay [11], in assay [12], in [13], in assay [19], in [20] and in assay [14] was “inactive” each time. Besides, the max response was -1.55% and -17% in assay [15]; -7.26% and -12.6% in [16].
As to `O=C(Cl)C(Cl)(Cl)Cl`, the Potency in [1] and in [2] was > 92 µM (inactive) throughout. Moreover, the outcome in [3] and in assay [6] was inactive. In addition, in assay [4], the activity change, negative = cytotoxicity is 1.81% (inactive). For the same molecule, the Potency entry in [5], in assay [7], in [8], in assay [18], in assay [9] and in assay [10] was “inactive” throughout. Besides, the Potency entry in assay [11], in assay [12], in [13], in assay [19], in [20] and in assay [14] was “inactive” throughout. The Potency result in assay [17] is “inactive”. Further, the max response is 2.41% in assay [15] and 2.3% in assay [16].
Regarding `CCCSC(=O)Cl`, the Potency in assay [1] and in [2] was > 92 µM (inactive) throughout. Besides, the molecule was called inactive in [3] and in assay [6]. For the same molecule, the activity change, negative = cytotoxicity in assay [4] is -26.8% (inactive). The Potency entry in assay [5], in [8], in assay [18], in [9], in assay [10] and in [11] was “inactive” throughout. In addition, the Potency entry in assay [12], in assay [13], in assay [19], in assay [20], in assay [14] and in [17] was “inactive” each time. Also, the max response was -2.47% in assay [15] and -2.55% in assay [16].
